Bioassay records deposited in PubChem by Sanford-Burnham Center for Chemical Genomics.
NALP1 inh = NALP1 inhibition; S. cerevisiae NALP1/ASC/caspase-1 growth, X-gal OD620, 72 h; inhibition, % at 10 µM; hit rate 0.61% among 280,000; in the data active = inhibition mostly above about 24%, no sharp cut-off; inactive = mostly below about 32%
TIM10 inh = inhibits growth of TIM10 yeast strain | hit rate 1.4% among 330,000 | S. cerevisiae TIM10 strain growth, BacTiter-Glo luminescence, 24 h | inhibition, % at 10 µM;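 active = inhibition of 40% or more at the single tested concentration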;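 note: wild-type TIM10 isogenic control strain grown at permissive 25 °C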
tim10-1 inh = growth inhibitors of tim10-1 mutant yeast; S. cerevisiae tim10-1 ts strain growth, BacTiter-Glo, 24 h; inhibition, % at 20 µM; hit rate 2.2% among 330,000;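 active = inhibition of at least 40%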;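 note: mutant grown at 25 °C; 0% = DMSO wells with yeast and 100% = wells holding no yeast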
NALP3 yeast inh = inhibitors of NALP3 inflammasome in yeast | Yeast reconstituted NLRP3/ASC/caspase-1, beta-gal luminescence, 24 h | inhibition, % at 10 µM | hit rate 0.39% among 330,000;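 active = inhibition of 50% or more; inactive = inhibition below 50%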;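 note: plate controls were induced DMSO wells for no effect and uninduced yeast grown without galactose for full effect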
tim23-1 inh = tim23-1 yeast growth inhibition. S. cerevisiae tim23-1 growth, BacTiter-Glo luminescence, 24 h. inhibition, % at 20 µM. hit rate 1.3% among 330,000;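 active = growth inhibition of the mutant yeast at or above 50%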;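 note: temperature-sensitive mutant grown at 25 °C; plate controls were DMSO-treated mutant yeast for no effect and medium wells lacking yeast for full effect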
tim10-1 conf = tim10-1 yeast growth inhibition, confirmed | shares compounds with tim10-1 inh | S. cerevisiae tim10-1 ts strain growth, BacTiter-Glo, 24 h | inhibition, % at 20 µM | hit rate 56% among 7,400;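 active = inhibition of yeast growth at or above a set limit in either of two repeat tests at 20 µM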;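 note: tim10-1 mutant grown at permissive 25 °C to find synthetic lethal compounds; 0% = DMSO yeast wells and 100% = medium wells without yeast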
An asterisk follows results filed as active; . = not tested or not shown. Shown are actives, neighbours in structure and some others; about 4% of the full set was active somewhere.

SMILES | NALP1 inh | TIM10 inh | tim10-1 inh | NALP3 yeast inh | tim23-1 inh | tim10-1 conf
CCN(CC)CCN(C(=O)c1ccc2ccccc2c1)c1nc2ccc(OC)cc2s1 | 16 | 4 | 49* | 12 | 37 | -2
COc1ccc(F)cc1S(=O)(=O)n1nnc2ccccc21 | -7 | 24 | 50* | -60 | 47 | 41*
COc1ccccc1CNC(=O)N[C@@H](Cc1ccccc1)C(=O)O | 39 | -16 | 14 | 1 | 8 | .
COc1ccccc1OCCNC(=O)c1cccc(S(=O)(=O)NCc2ccccc2)c1 | . | -3 | 9 | 8 | 3 | .
Cc1cc(C)c(S(=O)(=O)n2ccc(-c3ccc(OCCN(C)c4ccccn4)cc3)n2)c(C)c1 | 5 | 11 | 16 | 3 | -5 | .
COC(=O)CC1(C(=O)OC)Oc2ccccc2C(=O)N1c1ccc(F)cc1F (centres undefined) | . | 18 | 14 | 8 | 30 | .
CCOc1cc(C(=O)NC(=S)Nc2cccnc2)cc(OCC)c1OCC | 21 | 20 | 43* | 6 | 24 | 18
COc1ccc(NC(=O)C2CCN(S(=O)(=O)c3ccc4c(c3)NC(=O)CO4)CC2)cc1 | 7 | -1 | 1 | 18 | -2 | .
Nc1nc(-c2ccccc2)cs1 | 18 | 2 | 4 | 20 | 15 | .
Cn1c(=O)n(C/C=C/c2ccccc2)c(=O)c2c1nc1n2CCCN1c1ccc(F)cc1 | 1 | 32 | 46* | 3 | 34 | 24
CCOc1c2c(nc3ccc(Cl)cc13)CCC2 | 5 | 7 | 41* | 16 | 35 | 32*
COc1cccc(NC(=O)Nc2cc(C)ccc2OC)c1 | 1 | 38 | 40* | 36 | 36 | 29
Cc1ccc(C(=O)Nc2ccc(-c3csc(C)n3)cc2)cc1 | 24 | 23 | -8 | 21 | -14 | .
COc1ccc(C2=NN(C(C)=O)CC2c2cccc([N+](=O)[O-])c2)cc1 (centres undefined) | 7 | 4 | 43* | 10 | 34 | -11
COc1cc(/C=C/c2cccc[n+]2C)ccc1OCC(=O)Nc1ccccc1C | 22 | -3 | 4 | 16 | -16 | .
CCSc1nnc(NC(=O)CCC2CCCCC2)s1 | . | 12 | 15 | 10 | 5 | .
CN1CCN(c2nc(-c3ccccn3)nc3ccccc23)CC1 | 19 | -57 | -8 | -3 | -39 | .
Cc1cc(-c2cc(C(=O)NC3CCCC3)on2)nc(NC2CCCC2)n1 | . | -6 | -11 | 18 | 13 | .
Cc1ccccc1CNC(=O)c1ccc(Cl)c([N+](=O)[O-])c1 | 29 | -1 | 43* | 39 | 45 | 22
Cc1cccc(C)c1NC(=O)CN1C(=O)NC(C)(CCc2ccccc2)C1=O (centres undefined) | 10 | -11 | 3 | 19 | 10 | .
COc1cccc(N2CCN(C3CC(=O)N(c4ccc(F)c(Cl)c4)C3=O)CC2)c1 (centres undefined) | 16 | 28 | 41* | 19 | 47 | 26
CC1CCC2C(=O)N(c3cc(Cl)ccc3OC(=O)c3ccco3)C(=O)C2C1 (centres undefined) | 5 | 15 | 41* | 3 | 41 | 34*
Cn1c(N2CCOCC2)nc(-c2ccccc2)c1-c1ccccc1 | -27 | 39 | 46* | -73 | 41 | 39*
CC(C)CCN1CCN(Cc2cccc3cccnc23)CC1CCO (centres undefined) | 15 | -2 | 10 | 8 | 7 | .
COc1ccc(-c2nc(C)ncc2-c2ccccc2)c(O)c1 | 12 | 5 | 41* | -3 | 23 | 17
SMILES | NALP1 inh | TIM10 inh | tim10-1 inh | NALP3 yeast inh | tim23-1 inh | tim10-1 conf
CCOC(=O)c1ccc(NC(=O)c2c(NC(=O)CCC(=O)O)sc3c2CCCCC3)cc1 | -19 | 28 | 40* | 3 | 26 | 31*
COc1ccc(S(=O)(=O)N2CCOC23CCN(S(=O)(=O)c2ccc(C)cc2)CC3)cc1 | . | 19 | 46* | 23 | 47 | 28
Cc1nc(CC(=O)Nc2nccs2)cs1 | 2 | -3 | 0 | 7 | -4 | .
COc1ccc(/C=C2\SC(=S)N(CC(=O)OCC(=O)Nc3cc(Cl)cc(Cl)c3)C2=O)cc1 | . | -11 | 11 | 21 | 14 | .
COc1ccc(CCNC(=S)NNC(=O)c2c(Br)c(C)nn2C)cc1OC | -8 | 2 | 13 | 8 | 8 | .
N#CCSc1nc2c(c(C3CC=CCC3)c1C#N)CCC2 (centres undefined) | 40 | 6 | 47* | 29 | 31 | 35*
CCO/N=C1\C(=O)N(c2ccccc2)c2ccccc21 | -11 | 1 | 14 | 18 | 37 | .
COc1ccc(S(=O)(=O)n2ccc(-c3cnc(-c4ccccc4)s3)n2)cc1 | 24 | 16 | 15 | 18 | 26 | .
O=C1OCC(c2ccc(Cl)s2)=C1c1ccccc1[N+](=O)[O-] | 10 | -6 | -1 | 15 | 31 | .
Clc1ccc(-c2nnc(Sc3nc4ccccc4o3)c3ccccc23)cc1 | 11 | 40 | 42* | 24 | 46 | 17
Cc1sc2ncnc(SCC(=O)N3CCC(c4noc5ccc(F)cc45)CC3)c2c1C | 5 | 6 | 50* | 8 | -34 | 3
CCCc1cc(=O)[nH]c(SCC(=O)NC2CCCc3ccccc32)n1 (centres undefined) | . | -12 | 4 | -7 | 3 | .
CC(C)(C)n1nnnc1C(c1ccccc1F)N(Cc1ccco1)CC1CCCO1 (centres undefined) | -30 | 19 | 41* | 6 | 48 | 22
COc1ccc(NC2CCN(C3CC(=O)N(c4ccc(F)c(Cl)c4)C3=O)CC2)cc1 (centres undefined) | -5 | 37 | 54* | 28 | 33 | 42*
O=C(COC(=O)C12CC3CC(CC(C3)C1)C2)NC12CC3CC(CC(C3)C1)C2 | 1 | 38 | 41* | 19 | 28 | 39*
Brc1ccc(CSc2nnc(-c3ccccn3)n2Cc2ccco2)cc1 | 13 | 28 | 40* | 7 | 37 | 33*
CCN(Cc1ccccc1)S(=O)(=O)c1ccc(C(=O)N(CCCN(C)C)c2nc3cc4c(cc3s2)OCCO4)cc1 | . | -61 | 46* | 23 | 8 | 4
CN(C)CCCN(C(=O)c1ccc(S(=O)(=O)N2CCc3ccccc3C2)cc1)c1nc2c(F)cc(F)cc2s1 | . | 14 | 42* | 18 | 23 | 35*
C[C@]1(CC/C(=C/CO)CO)[C@H](CO)CC[C@@]23COC(=O)C2=CCC[C@@H]31 | . | -5 | -15 | 7 | -9 | .
N#C/C(=C\c1ccco1)C(=O)Nc1cccc2ncccc12 | 26 | 10 | 28 | 8 | 26 | .
CC1CCc2c(sc3ncnc(NCCCOC(C)C)c23)C1 (centres undefined) | -12 | 13 | 40 | 19 | 43 | 10
N#Cc1c(N2CCCCC2)nc(N)c2c(N)nc3c(c12)CC(c1ccccc1)O3 (centres undefined) | 11 | 32 | 41* | -7 | 16 | 10
O=C(COc1ccc(S(=O)(=O)N2CCCC2)cc1)NCC1CCCO1 (centres undefined) | 2 | -4 | 6 | 5 | 18 | .
Cc1cc(C)c2nc(N3CCCN(C(=O)c4ccco4)CC3)c(C#N)cc2c1 | -22 | 23 | 47* | 6 | 37 | 32*
COc1cc(-c2nc(C(=O)NCC3CCCO3)cc3c2[nH]c2ccccc23)cc(OC)c1OC (centres undefined) | 6 | 18 | 42* | 9 | 36 | 19
